Screening data (PubChem BioAssay)
Most compounds without a hit are left out; they make up all but 3.5% or so of the library.
TMEM16A act: activates or potentiates the mouse TMEM16A chloride channel. Q8BHY3. hit rate 0.3% among 340,000. HEK293 TMEM16A/YFP-H148Q/I152L, iodide quench fluorescence; hits give low values. B-score at 10 µM;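 active = fluorescence-ratio B-score plate-corrected deviation score at least 3 library SD below zero, with starting fluorescence score within 5 deviations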;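 also: channel opened by trigger with iodide after compound preincubation; score built on the fluorescence ratio of max minus min over baseline; more negative score means more quench and so TMEM16A activation or potentiation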
Target sequence (Q8BHY3 whole entry, looked up): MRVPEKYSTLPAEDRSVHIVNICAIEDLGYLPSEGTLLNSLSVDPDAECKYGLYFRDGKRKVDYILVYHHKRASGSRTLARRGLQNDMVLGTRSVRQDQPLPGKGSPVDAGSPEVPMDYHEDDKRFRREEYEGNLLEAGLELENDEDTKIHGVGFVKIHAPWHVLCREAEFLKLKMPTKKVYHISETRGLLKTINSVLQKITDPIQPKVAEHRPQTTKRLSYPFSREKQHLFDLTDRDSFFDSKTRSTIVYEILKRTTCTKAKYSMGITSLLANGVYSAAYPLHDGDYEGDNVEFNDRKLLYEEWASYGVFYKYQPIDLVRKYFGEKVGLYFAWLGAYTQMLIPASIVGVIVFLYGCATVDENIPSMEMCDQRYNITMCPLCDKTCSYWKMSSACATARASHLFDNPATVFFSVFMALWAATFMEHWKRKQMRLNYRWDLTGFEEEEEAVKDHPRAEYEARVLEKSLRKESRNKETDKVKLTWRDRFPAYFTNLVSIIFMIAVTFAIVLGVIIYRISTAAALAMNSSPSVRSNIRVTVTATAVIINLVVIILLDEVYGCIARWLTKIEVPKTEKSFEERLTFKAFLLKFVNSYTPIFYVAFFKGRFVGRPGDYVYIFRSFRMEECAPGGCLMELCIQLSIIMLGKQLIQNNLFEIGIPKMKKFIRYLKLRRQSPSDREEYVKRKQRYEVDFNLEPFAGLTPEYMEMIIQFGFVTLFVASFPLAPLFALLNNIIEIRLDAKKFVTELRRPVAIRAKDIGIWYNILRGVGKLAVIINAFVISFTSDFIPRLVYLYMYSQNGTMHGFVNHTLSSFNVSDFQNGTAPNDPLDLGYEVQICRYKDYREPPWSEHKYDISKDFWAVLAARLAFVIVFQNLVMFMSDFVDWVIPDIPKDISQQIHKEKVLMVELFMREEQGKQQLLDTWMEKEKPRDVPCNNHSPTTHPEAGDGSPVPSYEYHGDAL
KCNK3 block: human KCNK3 channel inhibition, primary screen; O14649; CHO-KCNK3 thallium flux, FluxOR fluorescence; hits give low values; B-score at 10 µM; hit rate 0.84% among 340,000; AID 602410;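 active = B-score under library mean minus 4 SD, starting fluorescence ratio at most library mean plus 5 SD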;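 also: more negative B-score means stronger inhibition of thallium flux through KCNK3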
TMEM16A inh: inhibitors of mouse TMEM16A calcium-activated chloride channel. Q8BHY3. normalized B-score (activity score, 25-100; higher = stronger inhibition) at 10 µM. HEK293 TMEM16A/YFP iodide influx fluorescence, ionomycin. hit rate 1.2% among 310,000. AID 588511;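 active = ratio plate-corrected score three or more library SD toward inhibition, starting fluorescence score within five deviations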;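 also: score derived from kinetic fluorescence span divided by baseline fluorescence per well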
KCNK9 inh: human KCNK9 channel inhibition; Q9NPC2; hit rate 1.2% among 310,000; B-score at 10 µM; HEK293 KCNK9, FluxOR thallium flux fluorescence; hits give low values; AID 488922;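 active = ratio B-score over 3 SD below the library mean, with starting fluorescence within 5 SD of its mean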;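 also: negative B-score means less thallium flux so channel inhibition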
Kir21 block: blocks the mouse Kir2.1 inward-rectifier potassium channel. B-score at 10 µM. P35561. hit rate 0.85% among 310,000. HEK293-Kir2.1, FluxOR thallium flux fluorescence; hits give low values;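 active = fluorescence ratio B-score at or below minus 3 SD of library scores, with starting-brightness B-score within 2 SD, cut at about -4.2 in these data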;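 also: channel flux triggered by added potassium and thallium sulfate stimulus; B-score of peak minus minimum fluorescence over baseline after thallium stimulus; more negative B-score means stronger Kir2.1 block with less thallium influx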
KCNK3 confirm: confirmation of human KCNK3 two-pore domain potassium channel inhibitors; shares compounds with KCNK3 block; CHO-KCNK3 thallium flux, FluxOR fluorescence; 0% buffer, 100% carvedilol maximal block; ratio percent of control, % at 10 µM; hit rate 99% among 2,400; AID 651638;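 active = ratio percent of control, averaged over triplicates, above buffer control mean plus 5 SD, cut at about 64% in these data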;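 also: ratio is the fluorescence rise from min to max over baseline after thallium stimulus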
KCNK3 noninduced: counter-screen for KCNK3 inhibitors: effect in non-induced cells; non-induced KCNK3 parental cells, FluxOR thallium flux; hits give low values; hit rate 40% among 2,400; thallium flux ratio (lower = more inhibition) at 10 µM; shares compounds with KCNK3 block;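 active = thallium flux ratio, averaged over three wells, more than 5 SD below the buffer control mean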;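 also: host cells are CHO cells without KCNK3 induction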
Numbers stand for hits; . = inactive; / = not tested or not shown.

SMILES | TMEM16A act | KCNK3 block | TMEM16A inh | KCNK9 inh | Kir21 block | KCNK3 confirm | KCNK3 noninduced
Clc1ccccc1-c1nc(-c2ccc(Br)o2)no1 | . | -10.3 | . | . | . | 122.7 | 0.152
COc1ccc2cc(C(=O)/C=C/c3cc(OC)c(O)c(OC)c3)ccc2c1 | . | -9.76 | . | . | . | 131.3 | 0.13
N#Cc1c(NC(=O)COC(=O)c2ccc(S(=O)(=O)N3CCCC3)cc2)sc2c1CCCCC2 | . | . | . | . | . | / | /
Cc1ccccc1-n1nnnc1SCc1ncc(-c2ccccc2)o1 | . | -9.41 | . | . | . | 99.0 | .
Clc1ccc(C2Nc3ccccc3-n3cccc32)cc1 (stereo not drawn) | . | -12.7 | . | . | . | 114.0 | 0.156
COC(=O)c1sc2nc(N3CCCCC3)c3c(c2c1N)CCCC3 | . | -11.2 | . | . | . | 103.7 | .
O=S(=O)(Nc1ncnc2c1oc1ccccc12)c1ccc(Cl)s1 | . | . | . | . | . | / | /
CSc1ccc(CN(C)C(C)C(=O)NCC2CCCCC2)cc1 (stereo not drawn) | . | -9.36 | . | . | . | 95.3 | .
CCCCN(C(=O)C1CCN(C(=O)c2ccccc2C)CC1)c1c(N)n(CC(C)C)c(=O)[nH]c1=O | . | . | / | / | / | / | /
CC(C)n1c(CNC(=O)c2ccccc2F)nnc1SCC(=O)c1ccc(F)cc1 | . | . | / | / | / | / | /
CCOc1ccc(-c2cccc(NC(=O)COc3ccc(Cl)cc3)c2)nn1 | . | . | . | . | . | / | /
CCCSc1nc(N2CCOCC2)c2c(c1C#N)CCCC2 | . | -11.5 | . | . | . | 112.0 | 0.152
O=c1c2c(nc3n1CCS3)c1cc(F)ccc1n2Cc1cc(=O)n2cc(Cl)ccc2n1 | / | / | . | . | . | / | /
CCOc1ccc(CCNC(=O)COC(=O)c2ccc3c(c2)OCCO3)cc1OCC | . | . | . | . | . | / | /
CCOC(=O)N1CCN(C(=O)c2oc3ccc(S(=O)(=O)N4CC(C)CC(C)C4)cc3c2C)CC1 (stereo not drawn) | . | . | . | . | . | / | /
COc1ccccc1Oc1ccc(S(=O)(=O)N2CCCCC2C)cc1 (stereo not drawn) | . | -11.6 | . | . | . | 108.3 | 0.16
C=CCSc1nc(N(CC)CC)c2sccc2n1 | . | -10 | . | . | . | 121 | .
COc1ccccc1NS(=O)(=O)c1ccc(C)c(C(N)=O)c1 | . | . | . | . | . | / | /
CCOc1ccc(NC(=O)CN(c2cc(C)cc(C)c2)S(=O)(=O)c2c(C)noc2C)cc1 | . | . | . | . | . | / | /
O=C(Nc1ccc(Cl)cc1)N1CCC(c2nc(-c3ccccc3Cl)no2)CC1 | . | -8.71 | . | . | . | 108.3 | 0.137
CSCCC(NC(=O)COc1ccccc1)C(=O)O (stereo not drawn) | . | . | . | . | . | / | /
Cc1ccccc1-c1cc(-c2ccccc2O)on1 | . | -9.16 | . | . | . | 118.3 | .
Cc1cccc(C(=O)c2cnc3ccccc3c2-c2ccccc2)c1 | . | -11.4 | . | -6.73 | . | 129.0 | 0.137
COCC1CCCN(C(=O)c2ccc3nc(Cc4cccc(Cl)c4)oc3c2)C1 (stereo not drawn) | . | -9.5 | . | . | . | 96 | .
COc1ccc(-c2csc(N(CC3CCCO3)C(=O)c3cccs3)n2)cc1 (stereo not drawn) | . | -10 | . | . | . | 117 | .
SMILES | TMEM16A act | KCNK3 block | TMEM16A inh | KCNK9 inh | Kir21 block | KCNK3 confirm | KCNK3 noninduced
Cc1ccc(C)c(N2CCN(C(c3ccc(N(C)C)cc3)c3nnnn3C(C)(C)C)CC2)c1 (stereo not drawn) | / | . | . | -8.08 | . | 122.3 | 0.148
O=C1c2cccc3cccc(c23)C(=O)N1CC1CCN(CC(O)COc2ccc3ccccc3c2)CC1 (stereo not drawn) | . | -9.86 | . | . | . | 101.3 | 0.15
COc1ccc(C(=O)C2CCCN(C(=O)/C=C/c3cnc[nH]3)C2)c(C)c1 (stereo not drawn) | . | . | . | . | . | / | /
O=C(CN1CCN(c2ccccc2)CC1)Nc1scc2c1c(=O)oc1ccccc12 | . | . | . | . | . | / | /
O=C1NC(=O)C(c2ccccc2)N1 (stereo not drawn) | . | . | / | / | / | / | /
COc1ccc(Cl)cc1NC(=S)Nc1cccc(C)c1 | . | -9.38 | . | . | . | 105.0 | .
O=C(N/N=C/c1ccc[nH]1)c1cc(-c2ccc(Cl)cc2)nc2ccccc12 | . | -9.11 | . | . | . | 123.7 | 0.122
COc1ccccc1OCCn1cc(C(=O)c2ccco2)c2ccccc21 | . | -12 | . | -7.4 | . | 102 | .
Cc1cc(C)c(S(=O)(=O)NCCCn2ccnc2)cc1C | . | . | . | . | . | / | /
CCN1/C(=C/c2cc[n+](CCCS(=O)(=O)[O-])c3ccccc23)Sc2ccccc21 | . | . | . | . | . | / | /
COc1ccc(C(=O)NCC(C)(C)N2CCOCC2)cc1S(=O)(=O)N1CCCC1 | . | . | / | / | / | / | /
Brc1ccccc1OCCNCc1ccccc1 | . | . | . | . | . | / | /
CC(=O)c1ccc(CC2SC(N)=NC2=O)cc1 (stereo not drawn) | . | . | . | . | . | / | /
CC(C)Nc1cc(C(C)(C)C)nc2c(-c3ccccc3)cnn12 | . | -10.3 | . | . | . | 81.7 | 0.142
CCNS(=O)(=O)c1ccc(CCC(=O)NCCC2=CCCCC2)cc1 | . | . | . | . | . | / | /
O=C(O)c1ccc(Cl)c(NC(=S)NC(=O)c2ccccc2[N+](=O)[O-])c1 | . | . | . | . | . | / | /
O=C(CNc1ccc(Br)cc1)NC(=O)NC1CCCCC1 | . | . | / | / | / | / | /
COc1cccc(OCCn2cc(C(C)=O)c3ccccc32)c1 | . | -9.2 | . | . | . | 124 | .
CCN(c1ccccc1)S(=O)(=O)c1nnc(NC(=O)c2ccccc2OC)s1 | . | . | . | . | . | / | /
CCOC(=O)c1cnc2ccc(C)cc2c1NCCN1CCOCC1 | . | -8.8 | . | . | . | 100 | .
CCN1CCN(c2c(/C=C3\SC(=S)N(Cc4ccco4)C3=O)c(C)c(C#N)c(=O)n2C)CC1 | . | -16 | . | . | . | 141 | 0.089
CC12CCC(C(=O)N(CC(O)CN3CCCCCC3)C1=O)C2(C)C (stereo not drawn) | . | . | . | . | . | / | /
c1ccc(CN2CCN(c3nc(NCc4ccco4)c4ccccc4n3)CC2)cc1 | . | -11 | . | . | . | 141 | 0.1
S=C(NCc1ccco1)N1CCN(C(c2ccccc2)c2ccccc2)CC1 | . | -12 | . | -7.8 | . | 135 | 0.15
